JMJD2A Tudor: blocks the human JMJD2A Tudor domain | 390,000 compounds, 4.4% hits | AlphaScreen JMJD2A-Tudor / H3K4me3 peptide binding | Potency, µM (doses to about 114 µM), without a hit: top-dose activity change, negative = inhibition, most hits filed as inhibitors | AID 504339 | O75164; also: % is scaled to controls: 0 for no effect and ±100 for the full control effect; nearly all actives have a fitted effect of over 50% in size
BAZ2B block: inhibitors of human BAZ2B bromodomain. AlphaScreen BAZ2B-H3K14Ac peptide displacement. Potency, µM (highest dose often 114 µM), for inactives: at the top dose activity change, negative = inhibition, actives largely listed as inhibitors. 360,000 compounds, 4.4% hits; also: % is scaled to controls: 0 for no effect and ±100 for the full control effect; nearly all actives have a fitted effect of over 60% in size
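Compounds, titrated to a top concentration of 110 uM, were incubated 30 min at room temperature with preformed BAZ2B/acetyl-K14 H3 peptide complex (50 nM each). Proximity signal was measured by AlphaScreen after 20 min with beads.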
PLK1 PBD inh: inhibitors of human PLK1 polo-box domain binding | Plk1 PBD binding of FITC phosphopeptide, fluorescence polarization | Potency, µM, for inactives: max response, negative = inhibition, hits mostly inhibitors | 360,000 compounds, 2.8% hits | AID 720504; also: series mostly up to about 57 µM; % is scaled to controls: 0 for no effect and ±100 for the full control effect; nearly all actives have a fitted effect of over 65% in size
Sfp PPTase inh: blocks B. subtilis Sfp PPTase activity; Biochemical Sfp PPTase activity, qHTS; 310,000 compounds, 3.5% hits; Potency, µM, inactives show largest response in the series, negative = inhibition, hits mostly inhibitors;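 also: the enzyme is Sfp with the accession as filed and its product quenches rhodamine fluorescence; 0% = enzyme reaction without inhibitor and -100% = no enzyme wells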
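Fluorescence-quenching assay: 15 nM Sfp-PPTase preincubated 15 min at room temperature with compound, then 5 uM rhodamine-CoA and 12.5 uM BHQ-2-labelled YbbR peptide added. Fluorescence (ex 525/em 598 nm) read at start and after 30 min; difference gives rate.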
G9a block: G9a (human) methyltransferase inhibition | Potency, µM (doses to about 102 µM), inactives show at the top dose activity, negative = inhibition, most hits filed as inhibitors | 350,000 compounds, 8.8% hits | G9a H3K9 monomethylation, AlphaScreen, 2 h; also: % is scaled to controls: 0 for no effect and ±100 for the full control effect; nearly all actives have a fitted effect of over 75% in size
Target sequence (Q96KQ7 913-1193 limits assumed): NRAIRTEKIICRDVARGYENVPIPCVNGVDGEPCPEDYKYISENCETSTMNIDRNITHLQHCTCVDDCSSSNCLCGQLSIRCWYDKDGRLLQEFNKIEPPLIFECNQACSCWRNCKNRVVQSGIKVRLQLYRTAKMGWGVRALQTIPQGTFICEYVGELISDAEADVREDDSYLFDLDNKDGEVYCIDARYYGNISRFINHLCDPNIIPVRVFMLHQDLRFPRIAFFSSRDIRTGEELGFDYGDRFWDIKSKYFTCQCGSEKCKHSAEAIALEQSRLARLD
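G9a (20 nM) was preincubated 15 min with compound, then reacted 2 h at room temperature with 500 nM biotin-H3K9 peptide and 20 µM SAM. Monomethyl-H3K9 detected by AlphaScreen using anti-H3K9me1 antibody.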
HP1b chromo inh: blocks HP1-beta chromodomain binding to methylated histone tails. P83916. AlphaScreen HP1-beta / biotin-H3K9me3 peptide binding. Potency, µM (highest dose often 114 µM), inactives show top-dose activity change, negative = inhibition, actives largely listed as inhibitors. 390,000 compounds, 0.56% hits. AID 540317; also: nearly all actives have a fitted effect of over 70% in size
Target sequence (P83916 whole entry, looked up): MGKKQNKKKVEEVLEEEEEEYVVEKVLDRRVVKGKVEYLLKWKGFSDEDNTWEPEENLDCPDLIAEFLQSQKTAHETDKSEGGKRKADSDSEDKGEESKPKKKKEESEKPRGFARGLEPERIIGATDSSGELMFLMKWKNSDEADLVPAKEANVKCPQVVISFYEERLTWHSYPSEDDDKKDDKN
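AlphaScreen: HP1-beta (50 nM) preformed 30 min with biotin-H3(1-18)K9me3 peptide (50 nM) in PBS pH 7.4, 0.01% Tween-20. Compound added for 30 min at RT, then streptavidin donor/nickel chelate acceptor beads (10 ug/mL) for 30 min.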
Starred values were filed as active, the others as inactive; ? = inconclusive; nt = no result shown; ! = not confirmed by another sample; [ ] = another dose, or the depositor's remark. Compounds with a hit are over-represented: about 12% of the library has one in this group of screens. Calls follow the shape of the dose curve; as a rule, active = well fitted curve in the direction sought with a large enough effect; inconclusive = small, poorly fitted or top-dose-only effect, or another doubt; inactive = no such curve, though single readings can be large; an effect the other way counts as inactive or inconclusive. Potency is read from the fitted curve at half-maximal effect.

SMILES | JMJD2A Tudor | BAZ2B block | PLK1 PBD inh | Sfp PPTase inh | G9a block | HP1b chromo inh
COC(=O)c1sccc1NC(=S)Nc1cc(C)cc(C)c1 | -25% | -2% | -14% | -7% | -43% | 14%
CN=c1scc(C)n1/N=C/c1ccc(O)cc1O | ? | 40µM* | -9% | 2% | -9%[59 µM] | -38%
CCCc1nc2ccccc2c(C(=O)N(CC)CC(=O)NCc2cccs2)c1CC | 3% | 8% | -2% | nt | 35µM* | 22%
CC(=O)Nc1cccc(NC(=O)CSc2ccc(-c3sc(-c4ccccc4)nc3C)nn2)c1 | -8% | 1% | nt | nt | 5%[59 µM] | 33%
CCc1n[nH]c(=S)n1/N=C/c1ccc(NC(C)=O)cc1 | 5µM* | ? | ? | -13% | 8.9µM* | -24%
Cc1onc(-c2ccccc2)c1C(=O)NC(=S)Nc1sc2c(c1C#N)CCCC2 | -35% | ? | 7.5µM* | 45µM* | 2µM* | -3%
O=C(O)CCCNc1cc(N2CCN(C3CCCCC3)CC2)c2noc3c2c1C(=O)c1ccccc1-3 | 35µM* | 32µM* | nt | nt | 16µM* | 22µM*
COc1ccc(S(=O)(=O)Nc2cccc(-c3ccc(N4CCCCCC4)nn3)c2)c(OC)c1 | -28% | -14% | ? | ? | 45µM* | 14%
CCc1ccccc1Nc1cc(C(=O)NCCCN(C)C2CCCCC2)c2ccccc2n1 | -25% | nt | nt | nt | -56%[59 µM] | 10%
O=C(CN(Cc1ccccc1)C1=NCCS1)c1ccc(Cl)cc1 | 16% | 0% | ? | -8% | 45µM* | 62%
CCN(CC)P1(=O)OC(c2cc(OC)c(OC)c(OC)c2)=Nc2c1c(C)nn2-c1ccccc1 (stereo unspecified) | -20% | ? | -19% | 7% | 50µM* | 10%
CCNS(=O)(=O)c1ccc(CCC(=O)NCc2cccnc2)cc1 | 4% | -9% | 2% | 14% | -8% | 45%
COc1ccc2[nH]c3c(c2c1)CCN1C(=O)C(CC(=O)NCc2cccc(C(F)(F)F)c2)C[C@H](C(=O)N(C(C)C)C(C)C)[C@@]31C (stereo partly specified) | ? | nt | -6% | nt | nt | -15%
COc1cc(-n2ccnc2SC)c(Cl)cc1Cl | -8%[11.4 µM] | 13µM* | 19µM* | 16% | 3%[59 µM] | 22µM*
Cn1c2cc(B(O)O)sc2c2cnn(Cc3c(F)cccc3Cl)c(=O)c21 | nt | -28% | nt | nt | 2%[12.7 µM] | nt
CCc1ccc(C2c3c(-c4ccccc4O)n[nH]c3C(=O)N2Cc2ccncc2)cc1 (stereo unspecified) | -17% | -17% | nt | nt | 6%[59 µM] | 33%
CCc1ccc(-n2nc(C)c3c(C(=O)Nc4cc(C)c(Cl)cc4OC)cc(C)nc32)cc1 | 27% | 12%[57.1 µM] | nt | nt | -2%[59 µM] | 42%
Cc1cccc(-n2c3nc(=O)n(C)c(=O)c-3cc3c(C)nn(-c4ccccc4)c32)c1C | -3% | nt | nt | nt | -12%[59 µM] | 46%
CCCCNC(=O)c1nc(-c2cccnc2)oc1-c1ccc(OC(F)(F)F)cc1 | nt | nt | 1% | nt | nt | nt
O=C(c1ccco1)N1N=C(c2cccs2)CC1c1ccc(F)cc1 (stereo unspecified) | -14% | -3% | -5% | 56µM* | -29%[59 µM] | 28%
Cn1ccnc1C(O)(c1ccccc1)c1ccccc1 | -13% | -2% | -11% | -22% | nt | -3%
Cc1ccccc1OCc1nc2ccccc2[nH]1 | ? | -15% | 27µM* | 9% | 18% | -24%
CCn1cc(Cl)c(C(=O)Nc2cccc(C(F)(F)F)c2)n1 | 50µM* | 31% | ? | 29% | 52% | 22%
CN(C)CCCN1C(=O)c2cccc3c(Br)ccc(c23)C1=O | -19% | ? | ? | -18% | -47%[59 µM] | 21%
S=c1[nH]nc(-c2ccc3ccccc3n2)n1-c1ccc2ncccc2c1 | -16% | ? | -22% | ? | 2µM* | 16%
SMILES | JMJD2A Tudor | BAZ2B block | PLK1 PBD inh | Sfp PPTase inh | G9a block | HP1b chromo inh
Cc1cccc(NC(=O)Nc2c(C)n(C)n(-c3ccccc3)c2=O)c1 | ? | 5% | 24µM* | -6% | 46%[0.501 µM] | -1%
Cc1sc2nc(SCC(=O)Nc3ccc(Cl)c(C(=O)O)c3)[nH]c(=O)c2c1C | -19% | nt | -26% | nt | nt | 20%[57 µM]
OC1c2c(F)cccc2N=C2CCCCCN21 (stereo unspecified) | nt | nt | -10% | nt | nt | nt
c1ccc(-c2nn[nH]n2)cc1 | -25% | -19% | -2% | 19% | ? | 14%
CC(C)(c1ccccc1)c1ccc(OCCCNCCO)cc1 | -15%[11.4 µM] | 56µM* | -21% | -28% | -23%[12.7 µM] | -7%
O=C(O)CSc1c(O)c2ccccc2[nH]c1=O | 11µM* | 14µM* | 21µM* | 10µM* | 4.5µM* | 27%
O=C(NCCc1ccccc1)c1ccc(Cl)cc1[N+](=O)[O-] | -4% | -13% | -3% | -1% | 4% | 26%
COc1cc(OC)c(NS(=O)(=O)c2ccc3c(c2)NC(=O)CCS3)cc1Cl | -12% | 1%[57.1 µM] | nt | nt | -33%[59 µM] | 25%
N#CCCn1c(=O)c(-c2cccs2)nc2cnc(OCc3ccccc3)nc21 | nt | nt | nt | -5% | 20%[12.7 µM] | nt
COc1cc2oc(=O)cc(-c3ccc(-c4ccc(O)cc4)cc3)c2c(OC)c1OC | -25% | nt | -11% | -24% | 4%[59 µM] | 12%
N/C(=N\OC(=O)Cc1ccccc1[N+](=O)[O-])c1ccccn1 | ? | 56µM* | -7% | -30% | ? | 12%
COc1ccc(N2CCN(C(=O)CCc3ccccc3)CC2)cc1 | -14% | -22% | -2% | 7% | 32µM* | 23%
CC(=O)Nc1ccccc1-c1ccccc1[N+](=O)[O-] | -1% | nt | 1% | nt | nt | 18%[57 µM]
CCc1ccccc1NC(=S)N(CCCN(C)C)Cc1cc2cc3c(cc2[nH]c1=O)OCO3 | -5%[11.4 µM] | -11% | -6% | 10% | 12%[12.7 µM] | 27%
CC1CCC(NC(=O)c2ccc(CS(=O)(=O)c3ccc(Cl)cc3)o2)CC1 (stereo unspecified) | -15% | 2% | nt | nt | -21%[59 µM] | 22%
COCCN1Cc2cccc(C(=O)N3CCN(c4cc(C)ccc4C)CC3)c2C1=O | -29% | 6% | -17% | -17% | 45µM* | 26%
O=C1c2c(O)cccc2Cc2cccc(O)c21 | -25% | ? | -22% | -9% | 2.5µM*! | 7%

Bioassay records from PubChem.
